From PubChem BioAssay AID493131 (Broad Institute, 2011)
Among all 340,000 compounds or so, about 3,300 (0.97%) were called active.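 How the source made its calls: active means mean activation above about 17%, with every replicate also reaching it (limit read from the data, passing the limit was not always enough); inconclusive means only one of the two conditions met; inactive means the rest.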 Shown is part of a subset that was picked to be rich in actives.

The molecules below were run against Protein FosB (Mus musculus) (UniProt P13346) (assay: activators of delta FosB homodimer, primary screen, biochemical, fluorescence polarization, TAMRA-CDK5 oligo, single point (AID 493131;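 further: fluorescence polarization rise as delta FosB binds a TAMRA Cdk5 AP-1 oligo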)). Conditions: purified delta FosB, at 25 µM, hits give high values, percent of positive-control signal above neutral wells.
Protein FosB (Mus musculus), sequence (P13346 whole entry, looked up): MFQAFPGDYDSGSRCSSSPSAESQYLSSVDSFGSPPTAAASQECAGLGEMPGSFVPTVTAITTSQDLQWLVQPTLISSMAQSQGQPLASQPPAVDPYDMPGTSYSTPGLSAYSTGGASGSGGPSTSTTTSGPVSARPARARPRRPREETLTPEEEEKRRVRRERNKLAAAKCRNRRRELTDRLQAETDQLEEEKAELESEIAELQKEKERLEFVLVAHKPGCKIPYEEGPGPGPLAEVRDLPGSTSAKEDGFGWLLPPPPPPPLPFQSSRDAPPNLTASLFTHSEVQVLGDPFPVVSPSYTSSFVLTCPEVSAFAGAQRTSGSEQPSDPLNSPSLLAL

activation, inactive:
Cc1ccccc1Nc1c([N+](=O)[O-])ccc2nonc12 -0.872%
O=S(=O)(c1ccc(Cl)cc1)c1nc(-c2ccccc2F)oc1NCCN1CCOCC1 -12.7%
COC(=O)c1ccc(CNC(=O)c2ccc3oc(C(C)C)nc3c2)cc1 -7.42%
CCOc1ccc(NC(=O)c2ccc(CSc3nnnn3C)cc2)cc1 -3.33%
CCOC(=O)N1CCC(NC(=O)C(C)n2c3ccccc3c3cnn(C)c(=O)c32)CC1 (stereo not given) -6.6%
O=C(NCc1ccccc1)C1CCCN(S(=O)(=O)c2cccs2)C1 (stereo not given) -3.74%
CC(=O)c1cccc(NC(=O)c2cc(C)nn2-c2ccccc2)c1 -9.9%
C[C@@H](CN1CCC[C@H]1CN1C(N)=NC[C@@H]1Cc1ccccc1)N1C[C@@H](Cc2ccccc2)N(CCCC2CCCC2)C1=N -7.85%
CN1CCN(c2nc(Nc3ccc(O)cc3)nc3ccccc23)CC1 10.9%
C=CCC(NCc1ccco1)c1ccc(OC)cc1 (stereo not given) -0.535%
COc1cccc(/C=C2\Sc3ccc(C(=O)NCC4CCCO4)cc3N(C)C2=O)c1 (stereo not given) 0.556%
O=C(NC1CCCC1)C(c1ccc(Cl)cc1)N(C(=O)c1csnn1)C1CC1 (stereo not given) -6.23%
Cc1ccc(C(=O)NNC(=O)c2ccc3c(c2)OCCO3)cc1 -13%
O=S(=O)(Nc1ccc(OC(F)(F)F)cc1)c1cccc2nonc12 2.63%
O=C(NCc1ccc2c(c1)OCO2)c1c(-c2ccsc2)sc2ccccc12 -2.79%
Cc1ccc(Cn2nnc3c(=O)n(CC(=O)N4CCCCC4)cnc32)cc1 3.79%
CCOC(=O)C1=C(O)/C(=C/c2cc(C)n(-c3ccccc3)c2C)N=C1C -14.4%
Cc1c[n+]([O-])ccc1[N+](=O)[O-] 1.75%
CC(C)=C1C2CCC1C1C(=O)N(NC(=O)c3ccco3)C(=O)C21 (stereo not given) 5.44%
COC(=O)C1=C(O)/C(=C/c2ccc(OCC(=O)Nc3ccccc3)cc2)N=C1C 13.8%
C#CCOCCOCCOCCNc1nc(N2CCN(C(=O)[C@H](CCCCN)n3cc([C@@H](N)C(C)CC)nn3)CC2)nc(N2CCN(C(=O)[C@H](Cc3ccc(O)cc3)n3cc([C@@H](N)C(C)CC)nn3)CC2)n1 (stereo not given in full) 15.3%

activation, active:
O=C1/C(=C/c2coc3ccc(O)cc3c2=O)SC(=S)N1c1ccccc1 45.3%
COc1cccc(/C=C2/SC(=S)N(CC(=O)NC3C=CS(=O)(=O)C3)C2=O)c1 (stereo not given) 35.9%
CN(C)CCCN(C(=O)c1ccc(S(=O)(=O)N2CCCCCC2)cc1)c1nc2ccc(Br)cc2s1 41%
COc1ccc(C(=O)Nc2c(N)nc(SCC(=O)Nc3ccc(C(C)=O)cc3)[nH]c2=O)cc1 22%
